Consider one molecule from the supplement of paper PMC8728848.

This is one part of a sample in which the strongest signals are shown more often than they occur.

Common to all, as to test: glycan array binding signal (z-score within array); higher = stronger binding
Holding throughout (settings): glycan notation: IUPAC condensed, linker removed

In assay [1] the target is Neu5Ac(a2-8)Neu5Ac(a2-3)Gal(b1-4)GlcNAc. Put shortly: (§1)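 Glycan array data were curated from 3228 arrays in the Consortium for Functional Glycomics database and kept only where the protein sequence was available. Glycan names were converted to IUPAC-condensed notation, and columns mapping to the same glycan were averaged. The binding signal is a within-array Z-score, averaged across arrays of the same protein sequence at different concentrations or buffers and across linkers. Negative Z-scores can be read as non-binding.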

Assay [2] has as its target Neu5Ac(a2-8)Neu5Ac(a2-3)[GalNAc(b1-4)]Gal(b1-4)Glc. Put shortly: as §1
Assay [3] concerns the target Neu5Gc(a2-3)Gal(b1-4)GlcNAc(b1-3)Gal(b1-4)GlcNAc(b1-2)Man(a1-3)[Neu5Gc(a2-3)Gal(b1-4)GlcNAc(b1-3)Gal(b1-4)GlcNAc(b1-2)Man(a1-6)]Man(b1-4)GlcNAc(b1-4)GlcNAc. Put shortly: as §1

B1: FimA-N2 (Actinomyces oris) (protein)
chain: MHHHHHHSSGVDLGTENLYFQSNAWIYDVNVYPKNEAIDVDKTIQAQKLNGYGVGSLIKFPVESTAPTLDAKSFYKYFQLKDTLDERLSEVTATDVSLEGTPLQPTDYKVETKQQTVTVTFTAEGLKKIKAAPGKKVSAVFQGKVTKAGNGAITNRAQVISDTLYAEQPPTPETPPTDPENPPTSDEVISRWGDLSIKKVDTHQQGQTKA
Take B1: the “glycan array binding signal (z-score)” value was -0.815 in assay [1], -1.37 in assay [2] and -0.144 in assay [3].
